Bioassay records from PubChem.
Only a selection was taken, and hits are over-represented in it overall.
HIV RNase H inh-1 = inhibitors of HIV-1 reverse transcriptase RNase H. inhibition, % at 10 µM. RT-RNase H RNA/DNA duplex cleavage, fluorescence. hit rate 1.9% among 65,000; in the data active means inhibition above about 50%
RmlCD inh mix = inhibitors of RmlC and RmlD coupled enzymes; RmlC/RmlD coupled enzyme inhibition, 384-well mixture HTS; inhibition, % at 5.5 µM; hit rate 0.39% among 110,000; in the data active means inhibition above about 30%, passing the limit was not always enough
HIV RNase H inh-2 = confirmation of HIV-1 reverse transcriptase RNase H inhibitors | inhibition, % at 10 µM | Recombinant RT RNase H, fluorescent RNA/DNA duplex cleavage | hit rate 39% among 1,000 | shares compounds with HIV RNase H inh-1; in the data active means inhibition above about 48%
* marks the source's active call; other numbers are inactive results.

What do the screens show for `Cc1c(CC(=O)O)c(=O)oc2cc(OCc3nn[nH]n3)ccc12`?
RmlCD inh mix: 28.8

What do the screens show for `O=C(O)c1cccc(NC(=O)c2cccc(S(=O)(=O)N3CCCCC3)c2)c1`?
HIV RNase H inh-1: -9.3; RmlCD inh mix: 6.1

How did CCN1C(=Nc2ccc(Cl)cc2)SC/C1=C\C(=O)OC do in these assays?
HIV RNase H inh-1: 18.6; RmlCD inh mix: 5.7

How did Cc1cc(C)n(-c2ccc(C(=O)OCC(=O)c3ccc(Br)s3)cc2)n1 do in these assays?
HIV RNase H inh-1: 2.6; RmlCD inh mix: -7.5

What do the screens show for `CCOc1ccccc1N=c1oc2cc(O)ccc2cc1C(=O)NCC1CCCO1` (stereo unspecified)?
RmlCD inh mix: 1.6

How did CCOC(=O)CSC1=C(C#N)C(c2ccc(F)cc2)C(C(C)=O)=C(C)N1 (stereo unspecified) do in these assays?
HIV RNase H inh-1: 73.0*; RmlCD inh mix: -12.4; HIV RNase H inh-2: 13.6

Results for COc1ccccc1N1CCN(C(c2cc3ccc(C)cc3[nH]c2=O)c2nnnn2C2CCCC2)CC1 (stereo unspecified) ?
HIV RNase H inh-1: 14.8; RmlCD inh mix: -12.1

Results for CCOC(=O)C1=C(C)N=C2SC(CC)C(=O)N2C1c1ccc(OC(C)=O)c(OCC)c1 (stereo unspecified) ?
HIV RNase H inh-1: -2.8

Results for O=C(Nc1ccc(-c2nc3ccccc3o2)cc1)c1ccc2c(c1)OCO2 ?
HIV RNase H inh-1: 26.9; RmlCD inh mix: -73.1

Results for CCCn1c(=O)c(C(=O)NCc2ccncc2)c(O)c2ccccc21 ?
HIV RNase H inh-1: -29.5; RmlCD inh mix: 3.5

What do the screens show for `CCCCCCn1c(SCC(=O)OC)nc2c1c(=O)[nH]c(=O)n2C`?
HIV RNase H inh-1: 92.5*; RmlCD inh mix: 7.0; HIV RNase H inh-2: 65.6*

How did CCO[C@H]1OC(C(=O)NC2CC2)=C[C@@H](c2coc3ccccc3c2=O)[C@@H]1CCCO do in these assays?
RmlCD inh mix: -4.6

Results for Cc1cc(C(=O)Nc2sc3c(c2C#N)CCC3)no1 ?
HIV RNase H inh-1: 22.4; RmlCD inh mix: 10.9

Results for COc1ccc(-n2c(C)cc(C(=O)COc3ccc(-n4cnnn4)cc3)c2C)cc1 ?
HIV RNase H inh-1: 53.2*; RmlCD inh mix: 7.4; HIV RNase H inh-2: 24.0

How did CCOC(=O)C(CO)(NC(C)=O)C(=O)OCC do in these assays?
HIV RNase H inh-1: 5.0; RmlCD inh mix: 6.6

How did CC1OC23CCCCC2C(C#N)(C(=N)O3)C1(C#N)C#N (stereo unspecified) do in these assays?
RmlCD inh mix: 1.8

What do the screens show for `CC1(C)Cc2c(sc3c2C(=O)NC(c2cccnc2)N3)CO1` (stereo unspecified)?
HIV RNase H inh-1: 53.6*; RmlCD inh mix: 10.1; HIV RNase H inh-2: 6.2

How did COCCn1c(COc2cccc(OC)c2)nnc1SCC(=O)N1CCOCC1 do in these assays?
HIV RNase H inh-1: -15.8; RmlCD inh mix: -10.5

What do the screens show for `COc1ccc(OC)c(C2CC(=O)N3CN(c4cccc(Cl)c4C)CSC3=C2C#N)c1` (stereo unspecified)?
HIV RNase H inh-1: 20.6; RmlCD inh mix: 6.3

Results for COc1ccc(C2CC(=O)C(C=NCCN3CCOCC3)=C(O)C2)cc1 (stereo unspecified) ?
HIV RNase H inh-1: 54.0*; RmlCD inh mix: -26.3

How did Cc1ccc(NC(=O)OCCN2CCN(Cc3ccccc3)CCC2=O)cc1 do in these assays?
RmlCD inh mix: -8.3

Results for Cc1cc(NC(=O)CSc2nc3ccccc3c(=O)n2Cc2ccc(F)cc2)no1 ?
HIV RNase H inh-1: 68.0*; RmlCD inh mix: -5.2; HIV RNase H inh-2: 21.7

What do the screens show for `CCCCCSc1nc2c(c(=O)[nH]c(=O)n2C)n1C(C)C`?
HIV RNase H inh-1: 17.0; RmlCD inh mix: 7.6

What do the screens show for `O=C1C(Cl)=C(N2CCCCC2)C(=O)N1c1ccccc1Cl`?
HIV RNase H inh-1: 72.2*; RmlCD inh mix: -4.6; HIV RNase H inh-2: 40.0

How did CNC(=O)c1cc2c(=O)n3cccc(C)c3nc2n1C do in these assays?
HIV RNase H inh-1: -16.6

What do the screens show for `CCC/C=C(\CCC)C(NC(=O)CCc1ccccc1)c1ccc(C(F)(F)F)cc1` (stereo unspecified)?
RmlCD inh mix: 12.5

How did CCOC(=O)N(c1ccccc1)P1(=S)OCCO1 do in these assays?
HIV RNase H inh-1: 88.4*; RmlCD inh mix: 10.0; HIV RNase H inh-2: 57.5*

What do the screens show for `Cc1ccccc1OCc1nc(-c2ccc(NC(=O)c3ccco3)cc2)no1`?
HIV RNase H inh-1: 26.3; RmlCD inh mix: 4.4

How did CS/C(=N\S(=O)(=O)c1cccs1)NC(=O)CSc1nc2ccccc2s1 do in these assays?
HIV RNase H inh-1: 73.5*; RmlCD inh mix: -14.8; HIV RNase H inh-2: 34.9

How did CCC1OC23CCCCC2C(C#N)(C(=N)O3)C1(C#N)C#N (stereo unspecified) do in these assays?
RmlCD inh mix: -4.2

What do the screens show for `CC(=O)N1CCc2cc(S(=O)(=O)NC(CC(C)C)C(=O)Nc3cc(C(=O)O)ccc3C)ccc21` (stereo unspecified)?
HIV RNase H inh-1: 61.3*; HIV RNase H inh-2: 21.7

Results for CCC(NC(=O)OC(C)(C)C)C(=O)Oc1cc(C)cc2oc(=O)c3c(c12)CCC3 (stereo unspecified) ?
RmlCD inh mix: -6.1

How did CCOC(=O)N1CCN(CCC(=O)Nc2ccc(OC(F)(F)F)cc2)CC1 do in these assays?
HIV RNase H inh-1: 4.6; RmlCD inh mix: -15.6

What do the screens show for `O=C1N[C@@H](Cc2ccccc2)C(=O)N2[C@H]1C[C@]1(Br)c3ccccc3N(S(=O)(=O)c3ccc(F)cc3)[C@H]21`?
RmlCD inh mix: -12.8

How did Oc1cc2c(cc1O)C1c3ccc(O)c(O)c3OCC1(O)C2 (stereo unspecified) do in these assays?
RmlCD inh mix: -8.6
